# Screen size: about 360,000 compounds; about 7,500 (2.1%) were called active. Inconclusive results (about 8%) are left out. This is one part of a sample in which actives are shown more often than they occur. Calls follow the shape of the dose curve; as a rule, active = well fitted cell-killing curve with a large enough effect; inconclusive = small, poorly fitted or top-dose-only effect, or effect the other way, or another doubt; inactive = no such curve, though single readings can be large or run the other way.
# Assay: qHTS for induction of synthetic lethality in tumor cells producing 2HG: qHTS for the HT-1080-IDH1KD cell line
# Conditions: HT-1080 IDH1 knockdown viability, ATP luminescence, 48 h; series mostly up to 46.1 µM; activity, negative = toxicity: at the top concentration
# From the text: Unbiased genomic sequencing for 22 glioma genomes found recurrent mutation of IDH1 on chromosome 2q33, a gene encoding the cytosolic isoform of IIDH1 associated with the tri-carboxylic acid cycle (TCA) that catalyzes the oxidative decarboxylation of isocitrate, yielding alpha-ketoglutarate and CO2 via NADP+ to NADPH conversion. Subsequent studies confirmed the recurrent IDH mutations in up to 70% of secondary gliomas and in 10% of AML cases. In addition, the somatic mutation of cancer-associated IDH1 is a point mutation resulting in various amino-acid substituents at Arginine132 (IDH1 R132), a key residue found in the enzyme's active site that when mutated, results in the loss-of-function in metabolizing isocitrate but confers a gain-of-function to produce the oncometabolite 2-hydroxyglutarate (2HG). This in effect defines IDH1 as an oncogene and provides an extraordinary opportunity to discover chemical probes against mutant IDH1 that may translate into much needed new therapies for glioma and AML patients.
# This assay aims to perform a synthetic-lethal screen for chemical probes specific for 2HG-producing tumor cells using matched paired cell lines (1) HT-1080-NT fibrosarcoma cell line that overproduces 2HG and (2) HT-1080-IDH1KD cell line which has IDH1 expression knocked-down. Desirable compounds are toxic to the NT fibrosarcoma cell line but not to the IDH1KD cell line. The data in this AID corresponds to the results of the qHTS against the HT-1080 IDH1KD cell line.
# [1] Dang L, Jin S, Su SM. IDH mutations in glioma and acute myeloid leukemia. Trends of Mol Med. 2010; 16(9): 387-97.
# [2] Dang L et al. Cancer-associated IDH1 mutations produce 2-hydroxyglutarate. Nature. 2010; 465(7300):966.
# Molecular Libraries Probe Production Centers Network [MLPCN]
# NIH Chemical Genomics Center [NCGC]
# Assay Submitter (PI): Lenny Dang Ph.D., Agios Pharmaceuticals
# Suspensions of trypsinized HT-1080-IDH1KD cells were dispensed into white, tissue culture-treated, solid 1536-well plates at 5uL/well (750 cells/well final concentration) in RPMI medium supplemented with 5% FBS. Plates were incubated at 37 degrees C for 2 hours, after which 23 nL of compounds or DMSO were delivered to each well using a pin tool. Plates were then incubated at 37 degrees C for an additional 48 hours. CellTiter-Glo viability reagent (Promega) was dispensed into wells (2.5uL/well) and incubated at room temperature for 10 minutes. The plates were measured on a PerkinElmer ViewLux plate reader for luminescent signal (clear filter, 1 sec exp.). DMSO-treated control wells and media-only (no cells) control wells were used to normalize %Activity of identified toxic compounds; DMSO-treated wells corresponded to 0%Activity (100% viability), while media-only controls were used to normalize 100%Activity (0% viability). To minimize variability between cell lines, both HT-1080-NT and HT-1080-IDH1KD lines were dispensed and treated with identical compound series in single batches.
# Concentration-response curves were fitted to the signals arising from the resulting luminescence. The concentration-effect curves were then classified based on curve quality (r2), response magnitude and degree of measured activity, and compounds were subsequently categorized based on their curve class.
# Potency is read from the fitted curve at half-maximal effect.
SMILES,"activity, negative = toxicity",Potency
CSc1nc2ccc(C)cc2c(=O)n1-c1cccnc1,0.487% (inactive),–
O=C1C2CCN(CC2)C1(CO)CO,9.29% (inactive),–
COC(=O)C1=C(c2ccccc2)C[C@@H]2CC[C@H]1N2C(=O)NCc1ccco1,10.2% (inactive),–
Cc1ccc(-c2nc3ccccc3c(=O)n2-c2ccc(Br)cn2)cc1,22.6% (inactive),–
COc1cc(Cn2c(N)c(C(=O)NCc3ccco3)c3nc4ccccc4nc32)cc(OC)c1OC,–,8.91 µM (active)
O=c1c2ccccc2[nH]c(=S)n1-c1cccc(Cl)c1,-12.2% (inactive),–
O=C(NC(=S)N1C[C@H]2C[C@H](C1)c1cccc(=O)n1C2)c1ccc(F)cc1,3.21% (inactive),–
CSCCC(c1nnnn1C(C)(C)C)N1CCC(n2c(=O)[nH]c3ccccc32)CC1 (stereo not given),-23.7% (inactive),–
CNC(=O)O/N=C(\N)Cc1csc2ccc(Cl)cc12,–,20.6 µM (active)
CC(=O)NCC1=C(c2ccc3ccccc3c2)C[C@@H]2CC[C@H]1N2Cc1ccco1,0.901% (inactive),–
Cc1ccc(OC(=O)N(C)C[C@@H]2OCc3cnnn3CCCC(=O)N([C@H](C)CO)C[C@@H]2C)cc1,0.516% (inactive),–
CC1=CC(=Cc2sc3ccccc3[n+]2C)C=C(C)O1,–,10.3 µM (active)
C[C@]12CCC3C(CC[C@H]4[C@H](O)[C@H](O)CC[C@]34C)C1CCC2=O (stereo not given in full),1.29% (inactive),–
O=C1NC(=O)C(CCOc2ccccc2)(CCc2ccccc2)C(=O)N1,3.48% (inactive),–
Cc1ccc(-n2c(O)c(C=NCC3CCCO3)c(=O)[nH]c2=O)c(C)c1 (stereo not given),5.18% (inactive),–
CCN(CC)CCOC(=O)c1cc2cc(COC)ccc2o1,4.54% (inactive),–
C[C@H]1CN([C@@H](C)CO)C(=O)CCCn2nncc2CO[C@H]1CN(C)C(=O)Oc1cccc2ccccc12,10.6% (inactive),–
Cc1cccc(NC(=O)OC2CN3CCC2CC3)c1 (stereo not given),5.13% (inactive),–
COC(=O)C1=C(c2ccc(OCc3ccccc3)cc2)C[C@@H]2CC[C@H]1N2C(=O)NCc1ccc(Cl)cc1,2.58% (inactive),–
CCOC(=O)C1(c2ccccc2)CCN(CC(O)c2ccc(NC(C)=O)cc2)CC1 (stereo not given),-4.56% (inactive),–
C=C(C)C1(CCCC)C(=O)NC(=S)NC1=O,22.4% (inactive),–
CC1CC=CCC12C(=O)NC(=S)NC2=O (stereo not given),12.1% (inactive),–
Fc1ccc(N2CCN(Cc3ccc4c(c3)OCO4)CC2)cc1,-4.13% (inactive),–
Cc1ccc(C2CN(C)CC2C(=O)c2ccc(F)cc2)cc1 (stereo not given),-14.3% (inactive),–
COc1ccc2c(c1O)-c1cccc3c1[C@@H](C2)N(C)CC3,-0.356% (inactive),–
Cc1nc2nc(C)c(CCC(=O)N3CCC4(CC3)OCCO4)c(C)n2n1,15.2% (inactive),–
CCNS(=O)(=O)c1ccc(NC(=O)Nc2cccc(C(F)(F)F)c2)cc1,–,11.2 µM (active)
Cc1cc(C)c2c(c1)NP(=S)(c1ccccc1)N2 (stereo not given),-13.9% (inactive),–

SMILES,"activity, negative = toxicity",Potency
COc1ccc2c(c1)NP(=S)(c1ccccc1)N2 (stereo not given),17.6% (inactive),–
COc1ccc2c3c1O[C@H]1C[C@@H](O)C=C[C@@]31CCN(C)C2,–,5.8 µM (active)
O=c1c2ccccc2nc(CBr)n1-c1ccc(Cl)cc1,-6.41% (inactive),–
O=C(NC1CCCCC1)N1Cc2cc(N3CCCCC3)ccc2-n2nncc2C1,13.2% (inactive),–
CNC(=O)Nc1ccc(C(O)(C(=O)OC)C(F)(F)F)cc1 (stereo not given),3.8% (inactive),–
CCOC(=O)CC(SP1(=S)OCC2(CCCCO2)C(C2CCCCO2)O1)C(=O)OCC (stereo not given),6.11% (inactive),–
COC(=O)C1=C(c2ccc(C(C)=O)cc2)C[C@@H]2CC[C@H]1N2C(=O)NCCNC(C)=O,7.51% (inactive),–
CC(CC(C#N)(c1ccccc1)c1ccccc1)N1CCCCC1 (stereo not given),7.07% (inactive),–
CC(=O)Nc1ccc(C(=O)C(Cc2ccccc2)N(C)C)cc1 (stereo not given),2.05% (inactive),–
CCn1cc(CN2CCCC(C(=O)c3cccc(C(F)(F)F)c3)C2)cn1 (stereo not given),5.48% (inactive),–
CCCCCCCCCCCCn1ccc(=N)cc1,–,1.84 µM (active)
CC(C)n1c(=O)c(C=Nc2ccc(Br)cc2)c(O)n(Cc2ccco2)c1=O,-19.8% (inactive),–
CCOC(=O)c1cccc(C2=C(CNC(=O)c3ccncc3)[C@H]3CC[C@@H](C2)N3Cc2ccccc2)c1,-5.65% (inactive),–
C[C@H]1CN([C@@H](C)CO)C(=O)CCCn2nncc2CO[C@H]1CN(C)C(=O)Oc1ccccc1,-2.35% (inactive),–
O=c1c2ccccc2nc(/C=C/c2ccc(F)cc2)n1-c1ccccc1O,–,20.6 µM (active)
Cc1nc2ccccc2c(=O)n1-c1ccc(Cl)cc1Cl,-2.58% (inactive),–
Cc1cc2ccccn2c1C(C[N+](=O)[O-])c1c(F)cccc1Cl (stereo not given),–,10.3 µM (active)
CC(=NCc1ccc2c(c1)OCO2)c1c(O)[nH]c(=O)[nH]c1=O,–,20.6 µM (active)
CC1C(=O)OC2CCN3CC=C(COC(=O)C(C)(O)C1(C)O)C23 (stereo not given),6.77% (inactive),–
CCC1(CC(C)c2ccccc2)C(=O)NC(=O)NC1=O (stereo not given),5% (inactive),–
CCC(=O)OC(Cc1ccccc1)(c1ccccc1)C(C)CN(C)C (stereo not given),-11.7% (inactive),–
Cc1ncoc1C(=O)NCC1=C(c2cccc3ccccc23)C[C@@H]2CC[C@H]1N2Cc1ccco1,3.31% (inactive),–
CCOc1ccc(-c2cc(C)[n+](CCN(CC)CC)c(-c3ccc(OCC)cc3)c2)cc1,–,5.17 µM (active)
CN(C)CC1Oc2ccccc2OC1(O)c1ccccc1 (stereo not given),–,4.61 µM (active)
COc1cc(C(=O)N2Cc3ccc(Br)cc3-n3nncc3C2)cc(OC)c1OC,18.9% (inactive),–
CN1CCN(Cc2ccc(OC(F)(F)F)cc2)CC1,10.9% (inactive),–
c1ccc(N2Cc3ccccc3-n3nncc3C2)nc1,-2.59% (inactive),–

# — PubChem BioAssay AID686971 (National Center for Advancing Translational Sciences (NCATS), 2013)
